Shiga toxin inh = A qHTS for Small Molecule Inhibitors of Shiga Toxin. 290,000 tested, 9.2% active. Vero cells, Shiga toxin protein synthesis inhibition reporter. inhibition, % at 38.7 µM; in the data active = inhibition mostly above about 28%, no sharp cut-off; inactive = mostly below about 43%
Cycloheximide cs = Cycloheximide Counterscreen for Small Molecule Inhibitors of Shiga Toxin | cell reporter, cycloheximide protein synthesis inhibition counterscreen | 300,000 tested, 12% active | AID 2314, 2010 | max response, %; in the data active = max response mostly above about 13%, no sharp cut-off; inactive = mostly below about 14%; also: read at 38.3 µM for the half of the compounds with a filed dose
Pf growth 96h = Primary qHTS for delayed death inhibitors of the malarial parasite plastid, 96 hour incubation; 320,000 tested, 6.9% active; P. falciparum luciferase reporter growth, 96 h; AID 504834, 2011; Potency, µM (titrated, usually from 28.7 µM), most hits filed as inhibitors
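Plates of compound plus infected erythrocytes (2% hematocrit, 0.05% parasitemia final) incubate 96 hours, 37 C, 5% CO2. Detection reagent added; reduced luminescence from the parasites' luciferase reporter flags inhibition.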
Pf growth 48h = Primary qHTS for delayed death inhibitors of the malarial parasite plastid, 48 hour incubation; P. falciparum luciferase growth in erythrocytes, 48 h; AID 504832, 2011; 310,000 tested, 5.9% active; Potency, µM (titrated, usually from 28.7 µM), actives largely listed as inhibitors
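Erythrocytes infected with P. falciparum carrying an integrated firefly luciferase reporter (2% hematocrit, 0.1% parasitemia final) were exposed to compounds in RPMI 1640 with 0.5% Albumax at 37 C, 5% CO2. Growth inhibition was scored as reduced luminescence.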
Numbers stand for hits; ! = not confirmed by another sample; [ ] = remark or other dose. In the library only some 21% were active in any assay of this set; here they are far more common. Unless noted, calls follow the shape of the dose curve; as a rule, active = well fitted inhibition curve with a large enough effect; inconclusive = small, poorly fitted or top-dose-only effect, or another doubt; inactive = no such curve, though single readings can be large or run the other way.

For CCC(=O)N1CCc2cc(Br)cc(S(=O)(=O)NCc3ccccc3OC)c21 the results were Shiga toxin inh inactive, Cycloheximide cs inactive, Pf growth 96h inconclusive and Pf growth 48h inactive.
`CC(C)(C)C1CCc2c(sc(NC(=O)C3CCCO3)c2C(N)=O)C1` (stereo not drawn) gave Shiga toxin inh inactive, Cycloheximide cs inactive, Pf growth 96h inactive and Pf growth 48h inconclusive.
`C/C(=N\Nc1ccc(Cl)c(C(=O)O)c1)c1cccc2ccccc12` gave Shiga toxin inh inactive, Cycloheximide cs 12, Pf growth 96h inactive and Pf growth 48h inactive.
Screening Cc1cc(C)c(C)c(S(=O)(=O)NCc2ccc(C(=O)N3CCOCC3)cc2)c1C returned Shiga toxin inh inactive, Cycloheximide cs inactive, Pf growth 96h inactive and Pf growth 48h 8.28µM.
O=C(NCCOc1ccccc1)C1CCC(=O)N(CCN2CCOCC2)C1 (stereo not drawn) was read as Shiga toxin inh inactive, Cycloheximide cs inactive, Pf growth 96h inconclusive and Pf growth 48h inactive.
O=C(N/N=C/c1cc(Br)c(Br)o1)c1cccnc1 was read as Shiga toxin inh inactive, Cycloheximide cs inactive, Pf growth 96h 13µM and Pf growth 48h inactive.
For C/C(=N\NC(=O)c1cc2ccccc2cc1O)c1ccccn1 the results were Shiga toxin inh inactive, Cycloheximide cs 25, Pf growth 96h inactive and Pf growth 48h 3.7µM.
O=C(O)Cn1c(=O)c(F)cn(C2CCCO2)c1=O (stereo not drawn) was read as Shiga toxin inh inactive, Cycloheximide cs inactive, Pf growth 96h inactive and Pf growth 48h inactive.
Screening N/C(=N\OC(=O)/C=C/c1ccccc1Cl)c1ccncc1 returned Shiga toxin inh 137, Cycloheximide cs 67, Pf growth 96h inactive and Pf growth 48h inactive.
Cc1[nH]n(-c2ccc(Cl)c(Cl)c2)c(=O)c1CCO was read as Shiga toxin inh inactive, Cycloheximide cs inactive, Pf growth 96h inconclusive and Pf growth 48h inconclusive.
For Cc1ccccc1-n1c(=O)cc(NCc2ccc3c(c2)OCO3)[nH]c1=O the results were Shiga toxin inh inactive, Cycloheximide cs inactive, Pf growth 96h inconclusive and Pf growth 48h 9.3µM.
`O=C(CC1CCCC1)NCCc1cn2ccccc2n1` gave Shiga toxin inh inactive, Cycloheximide cs inactive and Pf growth 96h inactive.
`Cc1ccc(OCC(=O)Nc2cccc(C)n2)c(C)c1` gave Shiga toxin inh 77, Cycloheximide cs 36 and Pf growth 48h inactive.
COc1ccc(NC(=O)c2ccc3ccccc3c2)cc1 was read as Cycloheximide cs 36.7, Pf growth 96h inconclusive and Pf growth 48h inactive.
For C=CCN1C(=O)C(CC(C)C)NC1=S (stereo not drawn) the results were Shiga toxin inh inactive, Cycloheximide cs inactive, Pf growth 96h 0.54µM! and Pf growth 48h inactive.
Screening Cc1cc(NC(=O)C2C3C(=O)N(c4cccnc4)C(C(=O)NC(C)(C)C)C34C=CC2(C)O4)no1 (stereo not drawn) returned Shiga toxin inh inactive, Cycloheximide cs inactive, Pf growth 96h 13µM and Pf growth 48h inactive.
CCCCc1cn([C@@H](CCCCNC(=O)OC(C)(C)C)C(=O)N2CCN(C(=O)OC(C)(C)C)CC2)nn1 was read as Shiga toxin inh inactive, Cycloheximide cs inactive, Pf growth 96h 10µM and Pf growth 48h 15µM.
CCOC(=O)c1c(-c2ccc(OC)cc2)csc1NC(=O)CSc1ccccc1 was read as Shiga toxin inh inactive, Cycloheximide cs inactive and Pf growth 96h 13µM.
`CCCn1nnc(NC(=O)c2ccc(Br)o2)n1` gave Shiga toxin inh inactive, Cycloheximide cs inactive and Pf growth 48h inactive.
Screening Cc1c(NC(=S)NC(=O)c2sc3ccccc3c2Cl)cccc1C(=O)O returned Shiga toxin inh 161.0, Cycloheximide cs 61.4, Pf growth 96h inactive and Pf growth 48h inactive.
COc1ccc(C2CC(c3ccccc3OC(C)=O)=NN2C(=O)/C=C/c2ccccc2)cc1 (stereo not drawn) was read as Shiga toxin inh inactive, Cycloheximide cs inactive, Pf growth 96h inconclusive and Pf growth 48h inconclusive.
O=C(CSc1ccccn1)Nc1ccc2ccccc2c1 was read as Shiga toxin inh 77.5, Cycloheximide cs 52.8, Pf growth 96h inconclusive and Pf growth 48h inactive.
For CC1SC(=NC(=O)c2ccco2)NC1=O (stereo not drawn) the results were Shiga toxin inh inactive, Cycloheximide cs inactive and Pf growth 48h inactive.
CCCCNC(=S)N(C)/N=C/c1ccc(OCC(=O)Nc2c(C)cc(C)cc2C)c(OC)c1 was read as Shiga toxin inh inactive, Cycloheximide cs inactive, Pf growth 96h inconclusive and Pf growth 48h inconclusive.
For O=C(NCc1cn2ccsc2n1)c1cccc(C(F)(F)F)c1 the results were Shiga toxin inh inactive, Cycloheximide cs inactive and Pf growth 96h inactive.
CN(C(=O)COC(=O)/C=C/c1cn(-c2ccccc2)nc1-c1ccc2c(c1)OCCO2)C1CCS(=O)(=O)C1 (stereo not drawn) was read as Shiga toxin inh inactive, Cycloheximide cs inactive, Pf growth 96h 12µM and Pf growth 48h inconclusive.
`CCCc1ccc2oc(C(=O)N(C)Cc3ccn[nH]3)c(C)c2c1` gave Shiga toxin inh 65.2, Cycloheximide cs 47.8, Pf growth 96h inconclusive and Pf growth 48h inactive.
For CC(C)CCNC(=O)NC(=O)COc1ccccc1C#N the results were Shiga toxin inh 30, Cycloheximide cs 19, Pf growth 96h inactive and Pf growth 48h inactive.
`COc1ccc(S(=O)(=O)N2c3ccc(Cl)cc3[C@](O)(c3ccccc3Cl)[C@@H]2C(=O)N2CCC[C@H]2C(N)=O)cc1OC` gave Pf growth 96h 9.5µM and Pf growth 48h inconclusive.
`COc1ccc(/C(O)=C/c2nc3ccccc3n(-c3ccccc3)c2=O)cc1` gave Shiga toxin inh inactive, Cycloheximide cs inactive and Pf growth 96h inactive.
`O=C(Nc1ccc(C(=O)N2CCC(N3CCCC3)CC2)cc1)c1ccc(Br)o1` gave Pf growth 96h inactive and Pf growth 48h inconclusive.
`CC1(C)CC(=O)C2=C(C1)N(c1ccccc1)C(N)=C(C#N)C2c1ccccc1` (stereo not drawn) gave Shiga toxin inh inactive, Cycloheximide cs inactive, Pf growth 96h inconclusive and Pf growth 48h inconclusive.
COc1ccc(NC(=O)C2C3C=CC(C3)C2C(=O)O)cc1 (stereo not drawn) was read as Shiga toxin inh inactive, Cycloheximide cs inactive, Pf growth 96h inactive and Pf growth 48h inactive.
CC(C)=CC(=O)NCCc1ccccc1 was read as Shiga toxin inh 92.6, Cycloheximide cs 45.4 and Pf growth 48h inactive.
O=C(O)/C(=C/c1ccco1)NC(=O)c1ccc(Br)o1 was read as Shiga toxin inh inactive, Cycloheximide cs inactive, Pf growth 96h 13µM and Pf growth 48h inconclusive.
`O=C(Nc1ccc(Cl)cc1)c1ccc(OC2CSC2)cc1` gave Shiga toxin inh inactive, Cycloheximide cs 18.0, Pf growth 96h inconclusive and Pf growth 48h inactive.
Screening O=C(Nc1cccc(Cl)c1)N1N=CCC1c1ccccc1 (stereo not drawn) returned Shiga toxin inh inactive, Cycloheximide cs inactive, Pf growth 96h inactive and Pf growth 48h inactive.
Screening COc1ccc(OC)c(NC(=O)c2cccc(NC(=O)c3ccccc3)c2)c1 returned Shiga toxin inh inactive, Cycloheximide cs inactive, Pf growth 96h inactive and Pf growth 48h inactive.
For COc1ccc(Cn2c(C)nc3ccc([N+](=O)[O-])cc3c2=O)cc1 the results were Shiga toxin inh inactive, Cycloheximide cs inactive, Pf growth 96h inconclusive and Pf growth 48h inactive.
